Anthrax LF inh2 = blocks Bacillus anthracis lethal factor protease. 0.12% of 360,000 active. inhibition, % at 10 µM. multiplex microsphere protease cleavage assay, LF. AID 588501; in the data active = inhibition above about 30%; inconclusive = no clear call, values can overlap the other calls; note: plate controls were buffer without enzyme for full effect and enzyme alone for no effect
Target sequence (P15917 whole entry, looked up): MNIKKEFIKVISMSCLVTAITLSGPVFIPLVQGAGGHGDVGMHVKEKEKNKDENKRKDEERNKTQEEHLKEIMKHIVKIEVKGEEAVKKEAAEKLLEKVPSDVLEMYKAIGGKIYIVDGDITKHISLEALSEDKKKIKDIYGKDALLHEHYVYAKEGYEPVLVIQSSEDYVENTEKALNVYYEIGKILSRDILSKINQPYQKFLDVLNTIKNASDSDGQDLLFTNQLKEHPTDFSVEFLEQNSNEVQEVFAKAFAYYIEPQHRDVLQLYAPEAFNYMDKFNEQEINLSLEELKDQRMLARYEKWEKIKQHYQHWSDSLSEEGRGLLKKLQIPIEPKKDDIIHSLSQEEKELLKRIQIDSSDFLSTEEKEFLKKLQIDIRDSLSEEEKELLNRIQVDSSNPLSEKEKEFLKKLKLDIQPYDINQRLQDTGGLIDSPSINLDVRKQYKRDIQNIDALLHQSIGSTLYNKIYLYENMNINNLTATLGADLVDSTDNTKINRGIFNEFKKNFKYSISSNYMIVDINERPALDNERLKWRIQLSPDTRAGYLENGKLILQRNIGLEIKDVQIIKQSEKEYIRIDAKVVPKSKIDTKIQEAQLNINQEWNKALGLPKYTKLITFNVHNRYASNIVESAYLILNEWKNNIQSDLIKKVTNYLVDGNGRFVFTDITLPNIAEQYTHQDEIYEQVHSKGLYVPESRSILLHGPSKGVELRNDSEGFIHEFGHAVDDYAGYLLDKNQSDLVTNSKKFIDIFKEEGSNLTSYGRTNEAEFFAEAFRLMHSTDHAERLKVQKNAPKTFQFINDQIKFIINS
BJeLR lethal = kills HRASV12-expressing BJeLR cells | inhibition, % (no concentration beside the values) | 0.17% of 300,000 active | AID 1554 | BJeLR (HRASV12) viability, CellTiter-Glo ATP luminescence, 48 h; in the data active = inhibition above about 50%; inconclusive = no clear call, values can overlap the other calls
Bead autofluor = counter-screen for toxin protease inhibitors: compound fluorescence. compound autofluorescence counterscreen, microsphere flow cytometry; hits give high values. fluorescence intensity (no concentration beside the values). 3.1% of 360,000 active. AID 624483; in the data active = fluorescence intensity above about 16000; inconclusive = no clear call, values can overlap the other calls
BoNT F protease = blocks Botulinum neurotoxin F light chain protease; Multiplex microsphere protease cleavage assay, flow cytometry; inhibition, % at 10 µM; 0.22% of 360,000 active; AID 588497; in the data active = inhibition above about 35%, passing the limit was not always enough; inconclusive = no clear call, values can overlap the other calls; note: plate controls were buffer without enzyme for full effect and enzyme alone for no effect
BoNT A protease = blocks Botulinum neurotoxin A light chain protease | multiplex microsphere protease substrate cleavage, flow cytometry | inhibition, % at 10 µM | 0.17% of 360,000 active | AID 588499; in the data active = inhibition above about 30%; inconclusive = no clear call, values can overlap the other calls; note: plate controls were buffer without enzyme for full effect and enzyme alone for no effect
BoNT-A LC CP1 = BoNT/A light chain protease inhibition; multiplex microsphere protease assay, flow cytometry; 3% of 720 active; AID 602139; inhibition, % at 10 µM; shares compounds with BoNT F protease; in the data active = inhibition above about 32%
BoNT-F LC CP1 = BoNT/F light chain protease inhibition | shares compounds with BoNT F protease | multiplex microsphere protease cleavage assay, flow cytometry | inhibition, % at 10 µM | 720 tested, under 10 active | AID 602140
Anthrax LF CP1 = inhibitors of Bacillus anthracis lethal factor protease. shares compounds with BoNT F protease. multiplex microsphere protease cleavage assay, LF. inhibition, % at 10 µM. 720 tested, under 10 active. AID 602142
BoNTA LC inh 2 = BoNT/A light chain protease inhibition; shares compounds with BoNT A protease; multiplex microsphere protease cleavage assay, flow cytometry; inhibition, % at 10 µM; 10% of 150 active; AID 602325; in the data active = inhibition above about 24%
Anthrax LF CP2 = blocks anthrax lethal factor protease; AID 602327; 7% of 150 active; inhibition, % at 10 µM; shares compounds with BoNT A protease; multiplex microsphere protease cleavage assay; in the data active = inhibition above about 25%
BoNTF LC inh 2 = inhibitors of botulinum neurotoxin F light chain protease. shares compounds with BoNT A protease. multiplex microsphere protease cleavage assay, flow cytometry. inhibition, % at 10 µM. 7% of 150 active. AID 602336; in the data active = inhibition above about 25%
The depositor's hits bear a star; ? = inconclusive; . = not tested or not shown; + = active, no number. This is a sample that favours compounds with a hit; in the whole collection about 3.5% have one here. Unless noted, the rule behind the calls is not given here.

SMILES	Anthrax LF inh2	BJeLR lethal	Bead autofluor	BoNT F protease	BoNT A protease	BoNT-A LC CP1	BoNT-F LC CP1	Anthrax LF CP1	others
COc1ccc(NC(=O)c2csc(Cc3ccc(Cl)cc3)n2)cc1	0	9	4780	-5	0	.	.	.
O=C(Oc1c(-c2ccccc2)c(=O)n2c3c(cccc13)CC2)c1ccc(F)cc1	37*	-2	4267	?	?	2	2	2
COc1ccc2nc(NC(=O)CSC(C)C(=O)Nc3cc(C)on3)sc2c1 (configuration not stated)	?	-6	4402	?	85*	1	-1	2
COc1cc(C(C(=O)NC2CCCCC2)N(C(=O)Cc2c[nH]c3ccccc23)c2ccccc2C)cc(OC)c1OC (configuration not stated)	-2	-18	2433	-4	0	.	.	.
CCC1(C)Cc2c(C#N)c(SC)nc(N3CCOCC3)c2CO1 (configuration not stated)	32*	4	3640	?	0	1	-1	1
CN(Cc1ccccc1)C(=O)c1ccc(NC(=O)Cc2ccc(NC(=O)C3CCN(S(=O)(=O)c4cccc([N+](=O)[O-])c4)CC3)cc2)cc1	-6	.	3266	0	0	.	.	.
CCCCN(CCCC)Cc1cc2ccccc2c2c1COC2	1	-4	4894	-16	0	.	.	.
Cn1ccc2c(-c3ccc(C(C)(C)C)cc3)cc3c(c21)C1CCC3C1 (configuration not stated)	-5	.	5412	0	-1	.	.	.	BoNTA LC inh 2=2;Anthrax LF CP2=-3;BoNTF LC inh 2=-4
O=C(COC(=O)c1ccccc1F)NC1CC1	-1	.	?	-5	-3	.	.	.
COc1ccc2c(c1)nc(-c1cccc(Br)c1)c(=O)n2C(c1ccccn1)c1nc2ccccc2[nH]1 (configuration not stated)	24	.	3816	-2	30*	.	.	.	BoNTA LC inh 2=12;Anthrax LF CP2=8;BoNTF LC inh 2=10
Cc1[nH]c2ccc(CNS(=O)(=O)c3ccc(S(=O)(=O)N4CCOCC4)cc3)cc2c1C	0	4	6262	-1	0	.	.	.	BoNTA LC inh 2=2;Anthrax LF CP2=-3;BoNTF LC inh 2=-2
Cc1ccc(N(Cc2ccccc2)C(=O)c2cccc(S(=O)(=O)N3CCOCC3)c2)cc1	3	2	4639	0	-2	.	.	.
Cc1ccc(S(=O)(=O)N2C[C@H]3C(=O)C[C@@H](c4ccccc4)N(S(=O)(=O)c4ccc(C)cc4)[C@H]3C[C@H]2c2ccccc2Cl)cc1	7	.	5536	-4	-1	.	.	.
N/C(=N\OC(=O)Nc1ccccc1)c1ncc([N+](=O)[O-])s1	-3	13	4631	?	?	.	.	.
CC(NC(=O)NC1CCCCC1)C(c1cccs1)N1CCN(c2ccccc2)CC1 (configuration not stated)	-11	-29	5446	-9	0	.	.	.
COc1ccc(-c2nc3cc(C)c(Br)c(C)n3c2Cc2ccccc2C(F)(F)F)cc1OC	-8	.	5906	-7	1	.	.	.	BoNTA LC inh 2=2;Anthrax LF CP2=-2;BoNTF LC inh 2=-2
CCOc1ccccc1NC(=O)c1ccc(S(=O)(=O)N(C)C)cc1	39*	3	?	4	0	0	-4	-1
CCc1nc(N)nc(N)c1-c1ccc(N(C)Cc2ccccc2)c([N+](=O)[O-])c1	-2	.	3996	-9	-1	.	.	.
CCOc1ccc(NC(=O)c2ccc(Cl)c(NC(=O)c3ccco3)c2)cc1	14	22	3511	38*	1	-2	-6	-3
OC(c1ccccc1)(c1nc(-c2ccc3c(c2)OCO3)cs1)C(F)(F)F (configuration not stated)	-3	.	3181	2	0	.	.	.
Cc1ccc(NC(=O)CCCCCC2NC(=O)NC2C)cc1 (configuration not stated)	0	8	3319	71*	10	5	0	-8
COc1cccc(NC(=O)c2oc3ccccc3c2NC(=O)C(C)(C)C)c1	-14	1	6579	53*	44*	-1	-3	0
CC(NC(=O)CSc1nc2ccccc2c(=O)[nH]1)c1ccccc1 (configuration not stated)	2	1	2742	4	0	.	.	.
COc1ccccc1-c1cc2c(c3c1ccn3C)C1CCC2C1 (configuration not stated)	30*	.	4225	-10	12	.	.	.	BoNTA LC inh 2=4;Anthrax LF CP2=0;BoNTF LC inh 2=-6
Cc1ccc(SCCC(=O)Nc2ccccc2C(=O)NC2CCCCC2)cc1	0	-5	2115	39*	4	-3	-8	-1
SMILES	Anthrax LF inh2	BJeLR lethal	Bead autofluor	BoNT F protease	BoNT A protease	BoNT-A LC CP1	BoNT-F LC CP1	Anthrax LF CP1	others
Cc1cccc(CCNS(=O)(=O)c2ccc(S(=O)(=O)N3CCC(C)CC3)cc2)c1	3	0	8054	32	4	0	-1	-1
COCC(C)NS(=O)(=O)c1ccc(C(=O)NCCCn2ccc3ccccc32)cc1 (configuration not stated)	-1	-7	3119	15	0	2	-8	3
Cc1nc(SC(C(=O)c2ccccc2)c2ccccc2)nc2ccccc12 (configuration not stated)	0	-8	2118	4	1	.	.	.
Cc1nnc(N(C(=O)c2cnccn2)c2ccccc2)s1	-5	9	3628	33	0	0	-1	2
CC(=O)Nc1ccc(S(=O)(=O)NCCC(=O)NC(C)c2cccs2)cc1 (configuration not stated)	6	.	8545	3	2	.	.	.
Cc1nc(SCC(=O)CC(=O)OC(C)C)c(C#N)c(C)c1C	-11	6	9811	-13	-2	.	.	.
Cc1cccc(NC(=O)NCc2ccc3[nH]c(C)cc3c2)c1	-87	1	2613	-97	50*	.	.	.	BoNTA LC inh 2=3;Anthrax LF CP2=1;BoNTF LC inh 2=12
CC(C)N(C)c1ncnc2c1ncn2[C@H]1CN(Cc2ccc(F)cc2)C[C@@H](CO)O1	-14	.	3156	-1	0	.	.	.
COc1cccc(-c2cc3c(c4c2ccn4C)C2CCC3C2)c1 (configuration not stated)	2	.	4290	-22	18	.	.	.	BoNTA LC inh 2=10;Anthrax LF CP2=2;BoNTF LC inh 2=-14
Cn1ccnc1C(O)c1cc(C(C)(C)C)c(O)c(C(C)(C)C)c1 (configuration not stated)	32*	-3	6965	14	25	4	0	2
COc1ccccc1Cc1c(-c2ccc(C#N)cc2)nc2c(Cl)cc(C(F)(F)F)cn12	8	.	10081	1	9	.	.	.	BoNTA LC inh 2=11;Anthrax LF CP2=3;BoNTF LC inh 2=1
O=C(CSc1nnc2ccccn12)Nc1ccc2c(c1)OCCO2	-1	1	4219	-3	1	.	.	.
COc1cc(OC)cc(C(=O)NCCn2ccc3ccccc32)c1	4	0	6827	4	5	0	-5	4
C=CCNc1cnn(-c2ccc(C)cc2)c(=O)c1Sc1ccc(C)cc1	-6	-2	4512	0	0	.	.	.
COc1ccccc1NC(=O)N(C)C[C@H]1OCc2cnnn2CCCC(=O)N([C@H](C)CO)C[C@@H]1C	-7	.	3740	-2	0	.	.	.
O=C(O)c1ccc(CNC(=O)C23CC4CC(CC(C4)C2)C3)cc1	9	-3	3426	98*	10	-2	0	-6
O=[N+]([O-])c1ccc(C2=NN(c3ccccc3)C(c3ccco3)C2)cc1 (configuration not stated)	31*	12	18109*	?	59*	59*	.	17
